In PubChem BioAssay (NCATS):
Values joined by “and” are separate entries in the source; they are usually repeats but may differ in a detail not shown here. Equal entries are not always repeated. Inconclusive results are not listed. Active and inactive are the calls of the source. Calls follow the shape of the dose curve; as a rule, active = well fitted inhibition curve with a large enough effect; inconclusive = small, poorly fitted or top-dose-only effect; inactive = flat fitted curve, though single readings scatter.

Test: P-glycoprotein substrates identified in KB-8-5-11 adenocarcinoma cell line, qHTS therapeutic library screen (AID 1346987); also: nearly all actives have a fitted effect of over 65% in size
Details: KB-8-5-11 (P-gp overexpressing) viability, CellTiter-Glo, 72 h; series mostly up to 44.5 µM; activity change, negative = cytotoxicity: at the top concentration
Method in brief: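 In this qHTS, P-gp-rich KB-8-5-11 cells received library compounds across a concentration range. Viability was quantified by luminescence after 72 h at 37 degree C.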
% is scaled to controls: 0 for no effect and ±100 for the full control effect; potency is read from the fitted curve at half-maximal effect.

Structure (SMILES)	outcome	Potency	activity change, negative = cytotoxicity
c1cc(-c2sc(-c3ccncc3)c(-c3ccncc3)c2-c2ccncc2)ccn1	inactive	–	–
O=c1[nH]cnc2c1ncn2[C@H]1CC[C@@H](CO)O1	–	inactive	–
CC[C@]1(O)C[C@@H]2CN(CCc3c([nH]c4ccccc34)[C@@](C(=O)OC)(c3cc4c(cc3OC)N(C)[C@H]3[C@@](O)(C(=O)OC)[C@H](OC(C)=O)[C@]5(CC)C=CCN6CC[C@]43[C@@H]65)C2)C1	–	5.8 µM (active) and 5.17 µM (active) and 1.16 µM (active)	–
CC(C)C(=O)Nc1ncc(-c2cc(C(F)F)nn2-c2c(Cl)cccc2Cl)s1	–	23.1 µM (active)	–
C[C@]12CC[C@@H]3c4ccc(O)cc4CC[C@H]3[C@H]1C[C@@H](O)[C@H]2O	–	–	8.28% (inactive)
Oc1ccc(C2=Cc3ccc(O)cc3OC2)cc1	–	9.35 µM (active) and 6.51 µM (active)	–
COc1ccc(-c2oc3c(CC=C(C)C)c(OC4O[C@H](CO)[C@@H](O)[C@H](O)[C@@H]4O)cc(O)c3c(=O)c2OC2O[C@@H](C)[C@H](O)[C@@H](O)[C@@H]2O)cc1 (stereo partly drawn)	–	23.5 µM (active)	–
CC(C(=O)O)c1ccc(-c2ccccc2)c(F)c1 (stereo not drawn)	–	inactive	–
O=C(CCN1CCN(C(=O)OCc2cc(Cl)cc(Cl)c2)CC1)c1ccc2[nH]c(=O)oc2c1	–	inactive	–
O=C(O)c1cc(O)c2c(c1)C(=O)c1cccc(O)c1C2=O	–	–	9.41% [at 93.4 µM] (inactive)
CC=CCC=CCCC(=O)[C@H]1O[C@@H]1C(N)=O	inactive	–	–
OC[C@@H](O)[C@H](O)[C@H](O)[C@@H](O)CO	–	inactive	–
CC(=O)Oc1cc2c(s1)CCN(C(C(=O)C1CC1)c1ccccc1F)C2 (stereo not drawn)	–	–	-0.369% (inactive)
